High-throughput results from PubChem BioAssay.
mHTT-CaM PPI inh: mHTT-calmodulin interaction abrogation. AlphaScreen His-mHTT/GST-CaM binding, luminescence. inhibition, % at 15 µM. hit rate 3.6% among 190,000
Pf apPOL inh: Pf-apPOL DNA polymerase inhibition; inhibition, % at 10 µM; hit rate 0.25% among 210,000; Recombinant Pf-apPOL, molecular beacon fluorescence, 1.5 h
A number is an active result; i = inactive; nt = no result given. Sampled rows, rich in hits. Any-hit rate of the full collection: about 3.6%. No stated cut-off is given here; in the data, active means inhibition above about 50%; inactive means the rest.

SMILES	mHTT-CaM PPI inh	Pf apPOL inh
Cc1ccc(-c2nc3ncccn3c2Nc2c(C)cccc2C)o1	i	i
COc1ccc(C2/C=C\CN(CC3CC3)[C@@H](Cc3ccccc3)C(=O)N2Cc2ccc(F)cc2)cc1 (some centres not stated)	i	i
COc1cc(NC(=O)c2nn(C)cc2[N+](=O)[O-])cc(OC)c1OC	i	i
N#CC1=C(N)C(C#N)(C#N)C(c2cccc([N+](=O)[O-])c2)C2CCCC=C12 (configuration not stated)	53	i
Cc1cccc(N2C(N)=C(C#N)C(c3cc(Br)cs3)C3=C2CCCC3=O)c1 (configuration not stated)	51	80
CCC(=O)N1CCc2ccccc2C1C(=O)NCc1ccc(N2CCCCC2)cc1 (configuration not stated)	i	i
CCC1=NN(C(=O)c2cccc(Cl)c2)C(O)(C(F)(F)F)C1 (configuration not stated)	i	i
CN(C)c1cccc(C(=O)N2CCc3c(c(C(=O)NCc4ccccc4)nn3C)C2)c1	50	i
CC(=O)CC[C@H]1CC[C@]2(CCCN(Cc3nccn3C)C2)O1	i	i
Cc1ccc(-c2csc(/C(C#N)=C/c3ccc(O)cc3)n2)cc1	i	i
COC(=O)c1ccc(=O)oc1	i	nt
Cc1ccc(C(=O)Nc2c3c(nn2C(C)(C)C)CS(=O)(=O)C3)cc1	i	88
O=C(NC1CC1)C1CCN(S(=O)(=O)c2ccc3[nH]c4c(c3c2)CCCCC4)CC1	i	i
Cn1cc(Cl)c(C=C(C#N)S(=O)(=O)C(C)(C)C)n1	nt	i
Cc1onc(-c2ccccc2)c1C1=N/C(=C/c2ccc([N+](=O)[O-])cc2)C(=O)O1	i	i
O=C(C(Cl)c1ccccc1)N1CCc2nc(Cc3cccc(F)c3)[nH]c(=O)c2C1 (configuration not stated)	i	i
Cn1nc(-c2nc(C3CC3)no2)c2c1CCN(C(=O)c1ccc(Cl)cc1)C2	i	i
CCCC(=O)NC(c1cccs1)c1cc([N+](=O)[O-])c2cccnc2c1O (configuration not stated)	100	i
Cc1cc(Cc2cc(C(C)(C)C)c(O)c(C(C)(C)C)c2)c(O)c(C(C)(C)C)c1	i	nt
Cc1cc(Cl)cc2c3c([nH]c12)CCC(NC(=O)CC1CC1)C3 (configuration not stated)	90	i
COc1cccc(C(=O)N2CCC(CCOc3ccccc3)CC2)c1	i	i
CCN(CC)c1ccc(C2=NNC(=O)CC2C)cc1[N+](=O)[O-] (configuration not stated)	i	i
O=C(NCC1CCCO1)c1cc2n(n1)C(C(F)(F)F)CC(c1ccco1)N2 (configuration not stated)	i	i
O=C1CC(c2cccs2)CC2=C1C(c1ccc(F)cc1)Nc1ccccc1N2 (configuration not stated)	i	i
O=C(O)CN(CCc1ccccc1)CC(=O)O	i	i
SMILES	mHTT-CaM PPI inh	Pf apPOL inh
O=C(CCS(=O)(=O)c1ccc(Br)s1)NC1CCCc2ccccc21 (configuration not stated)	i	i
CCc1c(C)sc(NC(=O)CCc2ccc(OC)cc2)c1C(N)=O	i	i
CNc1nccc(N2CCC(CC(=O)N3CCN(c4ccc(C)cc4)CC3)CC2)n1	i	i
CCCNC(=O)c1cc2c(n1C)CCN(Cc1cccc(C)c1)C2	i	i
Cc1ccc(-c2noc(CSc3nc(N)cc(N)n3)n2)cc1	i	i
COc1ccccc1NC(=O)N1CCC2(CC1)Nc1ccccc1-n1cccc12	i	i
O=C1OCCN1C(=O)[C@H]1[C@H](c2ccc(Cl)cc2)C(c2ccc(F)cc2)=NN1c1ccc(Br)cc1	79	i
O=[N+]([O-])c1ccc(O)c(C=Nc2cccc3ncccc23)c1	i	i
O=C(c1nsnc1-c1ccccc1O)N1CCOCC1	i	i
Cc1cccc(CC(=O)N2CCc3c(c(C(=O)NCc4ccc(Cl)cc4)nn3C)C2)c1	58.9	i
O=C(c1n[nH]c2ccccc12)N1CCC(Nc2cccnc2)C1 (configuration not stated)	i	i
Cc1ccccc1C1CC(c2ccc(Br)cc2)Nc2nc(N)nn21 (configuration not stated)	71.3	i
CC(=O)Nc1nc(-c2ccccc2)c(-c2ccccc2)o1	i	i
CCSc1ccccc1C(=O)Nc1cccc2ccc(OC)nc12	i	i
COc1cccc2cc(C(=O)NC(C)=O)c(=Nc3ccccc3F)oc12	i	i
CCNC(=O)c1cc2sccc2n1C	i	i
CCc1ccc(CN2CCC(C(=O)NCc3ccco3)CC2)cc1	i	i
Cc1ccccc1NC(=O)c1ccc(C(=O)Nc2ccccc2C)cc1	i	61.4
CN(C)C(=O)c1cc2c(s1)CCC(C(=O)N1CCN(Cc3ccccc3)CC1)C2 (configuration not stated)	i	i
CC1(C)CC(=O)C2=C(C1)N(c1ccccc1)C(N)=C(C#N)C2c1ccc(Br)s1 (configuration not stated)	89	i
Cc1cc(OC(=O)c2ccco2)cc2c1C(=O)C(=Cc1cccnc1)O2	i	i
Cn1c(SCC(=O)c2ccccc2)nnc1-c1ccc(NC(=O)c2ccccc2Cl)cc1	i	i
CC1CC(=O)N(CC(=O)NCc2ccc3c(c2)OCO3)c2ccccc2S1 (configuration not stated)	i	i
Cc1ccc(C(NC(=O)c2ccccc2)c2ccc3cccnc3c2O)cc1 (configuration not stated)	100	i
Cc1ccccc1/C=C1\C(=O)Nc2ccc(F)cc21	100	i
SMILES	mHTT-CaM PPI inh	Pf apPOL inh
COc1ccc(CC(=O)N2CCN(c3cccc(Cl)c3)CC2)cc1OC	55	i
CCn1cc2c3c(cccc31)CN(C(=O)c1cccc(OC)c1)CC2	69	i
COc1ccc(C2C(C#N)=C(N)Oc3n[nH]c(-c4cccs4)c32)cc1OC (configuration not stated)	i	i
Cc1cc2c(cc1C)NC(CC(=O)Nc1ccccc1C)C(=O)N2 (configuration not stated)	i	i
CC(C)c1ccc(OCC(=O)Nc2nnc(-c3ccc(Br)o3)o2)cc1	52.3	i
COc1ccc(C2Nc3ccccc3C3C=CCC32)cc1[N+](=O)[O-] (configuration not stated)	86	i
O=C(O)C1CSC(c2cc(Cl)cc(Cl)c2O)N1 (configuration not stated)	91	i
Cc1cccc(N2C(N)=C(C#N)C(c3cccs3)C3=C2CC(C)(C)CC3=O)c1 (configuration not stated)	i	i
O=C(CN1C(=O)C(c2ccccc2)=NC12CCCCCC2)Nc1ccc(F)cc1	i	i
Cc1ccc2c(=O)c(C(=O)c3ccccc3)coc2c1	i	i
CCCCNC(=O)C(=O)NCCCn1ccnc1	i	nt
COc1ccccc1CC(=O)Nc1cccc(Br)c1	i	i
CCc1[nH]nc(-c2cccc(OC)c2)c1NC(=O)C1CCCC1	i	i
COc1cccc(NC(=S)Nc2ccc(Br)cc2Cl)c1	nt	i
CCN(CC)c1ccc(NS(=O)(=O)c2cccc3nsnc23)c(C)c1	54.0	i
COc1ccc(NC(=O)N2CCc3c(nc4cc(-c5ccccc5)[nH]n4c3=O)C2)c(OC)c1	52	i
